# High-throughput results as filed in PubChem.
# FLuc inh-1 – blocks purified firefly luciferase enzyme activity | AID 1347043 | 76,000 compounds, 2.5% hits | purified P. pyralis luciferase, luminescence, biochemical | Potency, µM (series often up to 115 µM), hits mostly inhibitors | P08659; note: % is set by controls: 0 for no effect and ±100 for the full control effect; nearly all actives have a fitted effect of over 65% in size
# Target sequence (P08659 whole entry, looked up): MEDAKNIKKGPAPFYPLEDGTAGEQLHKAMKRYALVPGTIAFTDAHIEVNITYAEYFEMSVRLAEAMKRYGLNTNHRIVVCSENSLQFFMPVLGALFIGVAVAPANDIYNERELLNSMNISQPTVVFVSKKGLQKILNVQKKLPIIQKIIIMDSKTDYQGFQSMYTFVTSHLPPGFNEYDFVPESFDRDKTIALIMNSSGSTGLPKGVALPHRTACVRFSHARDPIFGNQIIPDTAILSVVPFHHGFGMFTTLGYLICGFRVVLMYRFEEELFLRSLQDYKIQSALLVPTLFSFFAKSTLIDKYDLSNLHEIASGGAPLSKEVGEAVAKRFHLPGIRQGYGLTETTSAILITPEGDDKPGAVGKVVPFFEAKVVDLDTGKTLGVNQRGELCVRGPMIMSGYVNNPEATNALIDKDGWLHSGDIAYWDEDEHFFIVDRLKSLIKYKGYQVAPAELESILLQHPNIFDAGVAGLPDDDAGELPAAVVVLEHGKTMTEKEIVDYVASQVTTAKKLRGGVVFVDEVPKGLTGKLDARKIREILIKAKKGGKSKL
#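 Inhibitors were tested against purified firefly luciferase in a biochemical, low-substrate format (both substrates at 10uM) and luminescence measured with a CCD imager.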
# NIH3T3 tox – kills NIH 3T3 cells; Potency, µM (highest dose often 96.7 µM), for inactives: at the highest dose activity change, negative = cytotoxicity, hits mostly inhibitors; NIH 3T3 viability, CellTiter-Glo ATP luminescence, 48-72 h; 94,000 compounds, 4.3% hits; note: % is set by controls: 0 for no effect and ±100 for the full control effect; nearly all actives have a fitted effect of over 55% in size
#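 Luminescent ATP readout (CellTiter-Glo, 10 min RT) after 48 or 72 hr compound exposure of NIH 3T3 cells seeded at 400 cells/well in 1536-well format; quantitative HTS.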
# hNpr1 antagonist – human Npr1 receptor antagonism | P16066 | HEK293 hNpr1 GloSensor cGMP, ANP-stimulated luminescence | Potency, µM (highest dose often 46.3 µM), for the others: at the top dose activity change, negative = inhibition, most hits filed as inhibitors | 76,000 compounds, 1.6% hits | AID 1347048; calls by dose curve; note: % is set by controls: 0 for no effect and ±100 for the full control effect; nearly all actives have a fitted effect of over 60% in size
#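 Compound pre-incubated 30 min at room temperature on GloSensor-loaded HEK293 cells stably carrying hNpr1 and the pGS-40F cGMP biosensor. Stimulation uses hNppA at 0.1 nM final; luminescence is taken at baseline and 20 min post-agonist.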
# HEK cytotox – HEK 293 cell cytotoxicity | HEK 293 viability, ATP luminescence (CellTiter-Glo), 48-72 h | Potency, µM (highest dose often 115 µM), without a hit: at the highest dose activity change, negative = cytotoxicity, most hits filed as inhibitors | 94,000 compounds, 6.6% hits | AID 1345083; note: % is set by controls: 0 for no effect and ±100 for the full control effect; nearly all actives have a fitted effect of over 60% in size
#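 250 HEK 293 cells/well; compound by pintool; incubated 48 or 72 hr at 37 degree Celsius; CellTiter-Glo added, 10 min RT, luminescence imaged.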
# FLuc SDR no ATP – firefly luciferase binding stabilization, ATP absent | AID 1963318 | 1,300 compounds, 7.8% hits | Purified FLuc-C-HiBiT, Nano-Glo HiBiT luminescence, no ATP | shares compounds with FLuc inh-1 | Potency, µM (highest dose often 32.7 µM), without a hit: top-dose activation (signal gain), actives largely listed as activators; note: nearly all actives have a fitted effect of over 55% in size
# FLuc SDR ATP – firefly luciferase binding stabilization, ATP added; shares compounds with FLuc inh-1; purified FLuc-C-HiBiT + ATP, HiBiT complementation luminescence; Potency, µM (highest dose often 32.7 µM), for inactives: at the highest dose activation (gain of signal), hits mostly activators; 1,300 compounds, 8.7% hits;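 note: signal reports ligand binding via conformational change of the enzyme rather than luciferase catalysis; % of control where 0% means no effect; nearly all actives have a fitted effect of over 55% in size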
# FLuc inh-2 – firefly luciferase enzyme inhibition; shares compounds with FLuc inh-1; purified FLuc-C-HiBiT enzyme, luciferin luminescence; Potency, µM (top dose mostly 32.7 µM), inactives show at the highest dose activity change, negative = inhibition, usual class: inhibitors; 1,300 compounds, 42% hits; note: % is set by controls: 0 for no effect and ±100 for the full control effect; nearly all actives have a fitted effect of over 70% in size
# Numbers without * were called inactive; i = inactive; ? = inconclusive; nt = no result shown; [ ] = remark or other dose. The list is not random: actives were taken first. Their share in the collection is about 11%. Unless noted, calls come from the whole dose curve; as a rule, active = well fitted curve in the direction sought with a large enough effect; inconclusive = small, poorly fitted or top-dose-only effect, or another doubt; inactive = no such curve, though single readings can be large; an effect the other way counts as inactive or inconclusive. Potency is the fitted concentration of half-maximal effect.
SMILES,FLuc inh-1,NIH3T3 tox,hNpr1 antagonist,HEK cytotox,FLuc SDR no ATP,FLuc SDR ATP,FLuc inh-2
COc1cccc(C(=O)N2CCC(N3C[C@H](O)C[C@H]3C(=O)NCc3ccc(C)cc3)CC2)c1,i,-9%,5%,-28%,nt,nt,nt
CN(C)c1ccc(-c2nc3ccccn3c2Nc2ccc3c(c2)OCCO3)cc1,nt,nt,nt,nt,19%,13%,11µM*
Cc1nn(-c2ccc(C(C)(C)C)cc2)c(C)c1[C@@H]1C=C[C@@H](NC(=O)CCCC(=O)O)C1,22µM*,?,-11%[70.6 µM],-24%[172 µM],25%[49.3 µM],?,?
O=C(NCc1ccncc1)c1ccc(Cn2ccn3nc4c(c3c2=O)CCCC4)cc1,i,?,-16%,?,nt,nt,nt
CCc1ccccc1NC(=O)c1nnn(-c2ccc(F)cc2)c1C,nt,nt,nt,nt,30%,19%,?
COC(=O)N1CCCC(C(=O)N2CCC(N3Cc4cccn4C3=O)CC2)C1 (stereo not drawn),nt,-12%,nt,0%,nt,nt,nt
CN(C)c1cccc(-c2cnc(Nc3cncnc3)c3c2CCO3)c1,i,?,-18%[70.6 µM],?,nt,nt,nt
COc1ccc(C(=O)Nc2ccc(-c3nc4ccccc4s3)cc2C)cc1Cl,nt,nt,nt,nt,10%,8%,-4%
Cn1ncc2c(C(=O)NCC3CC3)cc(-c3ccc(F)cc3)nc21,nt,-26%[138 µM],nt,-7%[172 µM],nt,nt,nt
Cc1ccc(-n2ncc3c(NC4CCCCC4)ncnc32)cc1C,nt,nt,nt,nt,27%,?,1.8µM*
COc1ccc(C(=O)NCCC2CCN(C(=O)Nc3ccccc3)CC2)cc1OC,i,3%,3%,-6%,nt,nt,nt
CC(=O)NC1(C)CN(Cc2ccc(-c3ccc(Oc4ccccc4)cc3)s2)C1,13µM*,28µM*,16µM*,28µM*,12%[49.3 µM],10%[49.3 µM],?
O=C1c2cnc(-c3cccc(C(F)(F)F)c3)nc2OCCN1CC1CC1,3.2µM*,?,?,?,?,?,9µM*
O=C(C1CCCN(C(=O)C2CC2)C1)N1CCC(N2CCOCC2=O)CC1 (stereo not drawn),nt,-14%,nt,-2%,nt,nt,nt
COc1cccc(-c2nc(-c3ccc(C(=O)O)cc3)no2)c1,nt,nt,nt,nt,?,0.88µM*,0.79µM*
Cc1ccc2nc(-c3ccc(NC(=O)Cc4ccccc4)cc3)sc2c1,nt,nt,nt,nt,13%,14%,?
COCCOc1ccc2c(n1)CCN(C(=O)c1ccco1)C2,i,4%,7%,3%,nt,nt,nt
CCN1CCN(c2ccc(-c3cccc(N)c3)nn2)CC1,14µM*,?,?,?,23%,?,9.9µM*
COc1ccc(-c2cc(N3CCCC(NC(=O)c4cccc(OC)c4)C3)n[nH]2)cc1 (stereo not drawn),7.1µM*,?,-25%,25µM*,18%,16%,?
COCCC1(NC(=O)c2ccccc2)CCN(C(=O)c2cccc(C)c2)CC1,nt,?,nt,1%,nt,nt,nt
CC(C)(C)c1nnc2ccc(C(=O)NCc3ccccn3)cn12,nt,-29%[138 µM],nt,-8%[172 µM],nt,nt,nt
Cc1ccc2nc(-c3ccc(NC(=O)COc4c(C)ccc(C)c4C)cc3)sc2c1,nt,nt,nt,nt,17%,15%,?
Fc1ccc(CN2CC(N3CCc4ccccc43)C2)cc1,nt,-10%[138 µM],nt,-16%[172 µM],nt,nt,nt
COCC(=O)N1CCC(C(=O)N2CCC(c3nc4ncccc4[nH]3)CC2)C1 (stereo not drawn),nt,1%,nt,2%,nt,nt,nt
COC1CCN(CC2CCCCCN2C(=O)c2ccccc2)CC1 (stereo not drawn),i,-18%,-2%,0%,nt,nt,nt
SMILES,FLuc inh-1,NIH3T3 tox,hNpr1 antagonist,HEK cytotox,FLuc SDR no ATP,FLuc SDR ATP,FLuc inh-2
COc1cccc(C(=O)Nc2ccc(-c3nc4ccccc4s3)cc2Cl)c1,nt,nt,nt,nt,14%,9%,-1%
O=C(O)c1cccc(-c2noc(-c3ccccc3Cl)n2)c1,nt,nt,nt,nt,2.8µM*,0.0062µM*,0.0035µM*
CN(C)CC(=O)N1Cc2ccccc2CC2(CCCN2C)C1 (stereo not drawn),nt,-3%[138 µM],nt,-1%[172 µM],nt,nt,nt
Cc1cccc(OCC(=O)c2ccc3c(c2)N(C(C)C(=O)N2CCOCC2)C(=O)CO3)c1C (stereo not drawn),?,?,1%,?,nt,nt,nt
COCc1nc(C2CCCN(C(=O)c3ccc(OC)nc3OC)C2)no1 (stereo not drawn),i,-3%,3%,9%,nt,nt,nt
N#Cc1c(NC(=O)c2cccc3ccccc23)sc2c1CCCC2,nt,nt,nt,nt,12%,8%,-20%
Cc1ncsc1CN(C)C1CCc2nn(CC3CC3)c(=O)n2CC1 (stereo not drawn),i,-20%,0%,-19%,nt,nt,nt
O=C(NCCc1ccccc1F)c1ccc2oc(-c3ccncc3)nc2c1,nt,-4%[138 µM],nt,-11%[172 µM],nt,nt,nt
Cc1ccc2nc(-c3ccc(NC(=O)COc4ccc(Br)cc4Br)cc3)sc2c1,nt,nt,nt,nt,?,?,3.5µM*
O=C(Cc1ccccn1)N1CCC2(CC1)CC(c1cccc(C(F)(F)F)c1)=NO2,nt,-30%,nt,?,nt,nt,nt
Cc1ccc(-n2ncc3c(N4CCCCC4)ncnc32)cc1,nt,nt,nt,nt,1.8µM*,1.1µM*,0.2µM*
O=C(CCC1CCCC1)N1CCC2(CC1)CC(N(Cc1ccc(F)cc1)C1CC1)CCO2 (stereo not drawn),i,?,3%,?,nt,nt,nt
CN(Cc1cccc(OC(F)(F)F)c1)Cc1cccc(C(F)(F)F)c1,nt,-3%,nt,i,nt,nt,nt
CN(C)C(=O)N1CCC(C(=O)N2CCC(N3Cc4ccccc4C3=O)CC2)CC1,nt,?,nt,-17%,nt,nt,nt
Cc1ccc(-n2nc(C)c([C@@H]3C=C[C@@H](NC(=O)COCC(=O)O)C3)c2C)cc1Cl,35µM*,-23%[174 µM],0%[70.6 µM],-20%[172 µM],10%[49.3 µM],9%[49.3 µM],-1%[49.3 µM]
c1ccc(CN2CC[C@H](c3nnc(-c4ccco4)o3)C2)nc1,?,0%[174 µM],3%[70.6 µM],-29%[172 µM],nt,nt,nt
Cn1ccc2c(C(=O)NCCC(N)=O)nc(-c3ccccc3C(F)(F)F)cc21,i,?,4%[70.6 µM],?,nt,nt,nt
CCc1ccc2oc(-c3cccc(NC(=O)c4cc5ccccc5o4)c3)nc2c1,nt,nt,nt,nt,21%,18%,?
FC(F)(F)c1cc(-c2nc3ccccc3s2)cc(C(F)(F)F)c1,nt,nt,nt,nt,13%,12%,?
